In PubChem BioAssay:
A number with no mark means an inactive call. Some of the results follow. The source made the active and inactive calls.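 How the source made its calls, unless noted: active means mean inhibition above 46.5%, the solvent-only control mean plus 3 SD; inactive means the rest.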

Key:
[1] = biological target: Nuclear receptor coactivator 3 (Homo sapiens) (UniProt Q9Y6Q9); experiment: SRC3 coactivator transcriptional activity inhibitors, confirmation, cell-based, luminescence, quadruplicate (AID 588792;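 active means mean inhibition over 43.08%, the solvent-only control mean plus 3 SD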;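 further: 0% = DMSO treated cells and 100% = gossypol at 36 µM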); settings: HEK293 GAL4-SRC3 luciferase reporter, at 3.6 µM, stronger effect = higher value
[2] = test system: transactivating tegument protein VP16 (Human herpesvirus 1), Gal4-VP16 luciferase reporter; experiment: VP16 transactivation inhibitors, counter-screen for SRC3 inhibitor project, cell-based, luminescence, high throughput (AID 588794; in the data active means inhibition above about 30%); settings: mammalian cells, VP16-driven luciferase reporter luminescence; at 3.6 µM; stronger effect = higher value
[3] = biological target: Nuclear receptor coactivator 1 (Homo sapiens) (UniProt Q15788); experiment: SRC1 coactivator transcriptional activity inhibitors, confirmation, cell-based, luminescence, quadruplicate (AID 588820;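 active means mean inhibition above 46.68%, the untreated control wells mean plus 3 SD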;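 further: 0% = DMSO wells and 100% = gossypol 36 µM treated wells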); settings: HEK293 GAL4-SRC1 luciferase reporter, at 3.6 µM, stronger effect = higher value
[4] = VP16 transactivation inhibitors, counter-screen for SRC1 inhibitor project, cell-based, luminescence, high throughput (AID 588824; in the data active means inhibition above about 25%); settings: cell-based VP16 transactivation luciferase luminescence; at 3.6 µM; stronger effect = higher value
[5] = test system: transactivating tegument protein VP16 (Human herpesvirus 1); experiment: VP16 transactivation reporter inhibitors, counter-screen for SRC2 inhibitor project, cell-based, luminescence, single concentration (AID 652007; in the data active means inhibition above about 36%); settings: cell-based VP16 transactivation luciferase reporter, at 8.9 µM, stronger effect = higher value
[6] = biological target: Nuclear receptor coactivator 2 (Homo sapiens) (UniProt Q15596); experiment: SRC2 coactivator transcriptional activity inhibitors, confirmation, cell-based, luminescence, HEK293, triplicate (AID 652008); settings: HEK293 GAL4-SRC2 luciferase reporter, at 8.9 µM, stronger effect = higher value;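 further: 0% = DMSO-treated cells and 100% = Gossypol at 36 µM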
[7] = Gal4-VP16 luciferase reporter inhibitors, counter-screen for COUP-TFII antagonist project, cell-based, luminescence, HEK293 (AID 687007; in the data active means inhibition above about 13%); settings: at 8.5 µM, stronger effect = higher value
[8] = biological target: COUP transcription factor 2 (Homo sapiens) (UniProt P24468); experiment: NR2F2 transcriptional activity inhibitors, confirmation, cell-based, luciferase reporter, HEK293, triplicate (AID 687008;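 active means mean inhibition over three repeats above a set limit taken from the earlier primary screen, cut at about 38% in these data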;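 further: 100% = cells given the luciferase reporter alone without the COUP-TF2 vector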); settings: HEK293 NGFI-A luciferase reporter, luminescence; at 8.5 µM; stronger effect = higher value
Chain of COUP transcription factor 2 (Homo sapiens) (P24468 whole entry, looked up): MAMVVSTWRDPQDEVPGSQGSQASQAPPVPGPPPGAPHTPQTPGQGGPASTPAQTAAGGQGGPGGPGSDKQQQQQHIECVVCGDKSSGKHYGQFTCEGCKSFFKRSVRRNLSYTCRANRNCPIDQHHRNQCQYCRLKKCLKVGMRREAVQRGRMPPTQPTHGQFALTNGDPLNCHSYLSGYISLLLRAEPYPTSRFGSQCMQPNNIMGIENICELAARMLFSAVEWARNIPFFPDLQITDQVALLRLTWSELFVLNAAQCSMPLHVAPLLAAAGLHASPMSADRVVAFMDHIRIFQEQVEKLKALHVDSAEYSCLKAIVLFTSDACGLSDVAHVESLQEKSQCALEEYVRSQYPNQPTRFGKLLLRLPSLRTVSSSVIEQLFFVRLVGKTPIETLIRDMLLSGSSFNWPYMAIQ

Chain of Nuclear receptor coactivator 3 (Homo sapiens) (Q9Y6Q9 whole entry, looked up, the tested form may be a part): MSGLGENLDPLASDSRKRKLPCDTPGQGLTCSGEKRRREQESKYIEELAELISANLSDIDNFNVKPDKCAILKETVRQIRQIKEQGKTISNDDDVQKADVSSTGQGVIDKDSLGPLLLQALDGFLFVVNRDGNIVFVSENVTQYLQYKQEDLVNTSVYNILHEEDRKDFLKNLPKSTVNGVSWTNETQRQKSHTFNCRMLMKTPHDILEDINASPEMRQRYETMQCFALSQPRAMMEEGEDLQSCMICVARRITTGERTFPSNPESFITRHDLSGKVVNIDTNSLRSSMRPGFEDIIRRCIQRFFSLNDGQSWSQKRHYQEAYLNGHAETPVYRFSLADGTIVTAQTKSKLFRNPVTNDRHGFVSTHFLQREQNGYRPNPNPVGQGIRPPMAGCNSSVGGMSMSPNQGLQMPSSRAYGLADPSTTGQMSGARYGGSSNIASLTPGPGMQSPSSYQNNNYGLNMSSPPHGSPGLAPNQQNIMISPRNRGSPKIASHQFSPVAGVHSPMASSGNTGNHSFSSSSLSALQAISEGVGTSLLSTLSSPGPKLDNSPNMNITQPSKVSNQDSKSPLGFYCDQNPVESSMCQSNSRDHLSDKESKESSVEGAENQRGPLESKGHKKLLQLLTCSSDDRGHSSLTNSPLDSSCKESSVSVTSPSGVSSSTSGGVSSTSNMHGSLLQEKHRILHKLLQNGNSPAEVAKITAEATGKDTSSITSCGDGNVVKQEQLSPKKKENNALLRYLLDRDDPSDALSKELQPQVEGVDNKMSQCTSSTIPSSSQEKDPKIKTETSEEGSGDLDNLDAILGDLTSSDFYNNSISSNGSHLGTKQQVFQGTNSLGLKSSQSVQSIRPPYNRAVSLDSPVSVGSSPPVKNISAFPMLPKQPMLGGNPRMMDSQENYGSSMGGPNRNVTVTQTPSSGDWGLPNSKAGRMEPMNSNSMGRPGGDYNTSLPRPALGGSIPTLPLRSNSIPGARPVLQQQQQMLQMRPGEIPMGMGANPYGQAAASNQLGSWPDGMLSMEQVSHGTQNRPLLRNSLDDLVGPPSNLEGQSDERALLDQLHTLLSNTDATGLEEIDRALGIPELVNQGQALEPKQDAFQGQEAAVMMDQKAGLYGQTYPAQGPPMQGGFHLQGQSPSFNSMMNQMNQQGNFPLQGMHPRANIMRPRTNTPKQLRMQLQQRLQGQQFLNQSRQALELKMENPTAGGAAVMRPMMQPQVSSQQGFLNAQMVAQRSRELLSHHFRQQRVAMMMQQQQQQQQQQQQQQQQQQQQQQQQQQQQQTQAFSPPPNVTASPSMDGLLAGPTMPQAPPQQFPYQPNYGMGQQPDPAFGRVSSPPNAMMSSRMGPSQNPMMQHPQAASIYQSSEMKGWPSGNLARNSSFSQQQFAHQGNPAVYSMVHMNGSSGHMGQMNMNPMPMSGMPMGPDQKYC
Chain of Nuclear receptor coactivator 1 (Homo sapiens) (Q15788 whole entry, looked up, the tested form may be a part): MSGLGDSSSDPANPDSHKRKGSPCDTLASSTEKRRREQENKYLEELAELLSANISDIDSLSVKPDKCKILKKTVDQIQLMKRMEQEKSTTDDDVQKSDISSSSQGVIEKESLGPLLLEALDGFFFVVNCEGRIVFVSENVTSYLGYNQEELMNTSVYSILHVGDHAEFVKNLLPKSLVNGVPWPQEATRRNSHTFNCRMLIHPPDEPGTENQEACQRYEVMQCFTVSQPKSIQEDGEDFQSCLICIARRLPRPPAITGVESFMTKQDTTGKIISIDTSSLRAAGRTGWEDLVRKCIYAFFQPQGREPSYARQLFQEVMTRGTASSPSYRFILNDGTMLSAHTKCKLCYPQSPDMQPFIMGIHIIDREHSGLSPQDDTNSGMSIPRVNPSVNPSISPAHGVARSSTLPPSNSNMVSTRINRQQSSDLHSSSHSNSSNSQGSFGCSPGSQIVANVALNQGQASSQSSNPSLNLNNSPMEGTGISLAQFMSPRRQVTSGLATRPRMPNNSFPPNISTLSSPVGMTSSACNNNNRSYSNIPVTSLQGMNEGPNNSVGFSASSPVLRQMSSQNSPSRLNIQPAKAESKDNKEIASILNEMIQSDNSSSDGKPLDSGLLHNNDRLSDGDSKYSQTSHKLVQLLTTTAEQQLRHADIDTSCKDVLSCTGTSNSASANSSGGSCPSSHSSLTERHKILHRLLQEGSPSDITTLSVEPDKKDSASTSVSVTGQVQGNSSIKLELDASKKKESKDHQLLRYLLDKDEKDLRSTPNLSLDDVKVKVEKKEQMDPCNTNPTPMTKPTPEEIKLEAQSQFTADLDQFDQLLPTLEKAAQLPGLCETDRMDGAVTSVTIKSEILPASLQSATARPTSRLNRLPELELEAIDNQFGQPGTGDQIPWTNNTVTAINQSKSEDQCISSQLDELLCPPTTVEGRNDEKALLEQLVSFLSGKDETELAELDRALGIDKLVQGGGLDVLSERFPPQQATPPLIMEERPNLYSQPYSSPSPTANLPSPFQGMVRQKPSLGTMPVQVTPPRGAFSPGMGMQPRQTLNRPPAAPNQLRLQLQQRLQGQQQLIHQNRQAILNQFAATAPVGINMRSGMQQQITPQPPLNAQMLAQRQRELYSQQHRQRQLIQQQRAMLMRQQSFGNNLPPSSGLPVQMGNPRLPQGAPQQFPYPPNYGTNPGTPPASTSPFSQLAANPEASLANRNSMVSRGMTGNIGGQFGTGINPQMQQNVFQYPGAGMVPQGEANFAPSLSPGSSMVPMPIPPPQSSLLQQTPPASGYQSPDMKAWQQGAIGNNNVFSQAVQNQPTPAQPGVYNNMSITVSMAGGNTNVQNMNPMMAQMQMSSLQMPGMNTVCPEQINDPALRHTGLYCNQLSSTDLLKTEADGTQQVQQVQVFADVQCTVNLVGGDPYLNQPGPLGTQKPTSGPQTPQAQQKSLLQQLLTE
Chain of Nuclear receptor coactivator 2 (Homo sapiens) (Q15596 whole entry, looked up, the tested form may be a part): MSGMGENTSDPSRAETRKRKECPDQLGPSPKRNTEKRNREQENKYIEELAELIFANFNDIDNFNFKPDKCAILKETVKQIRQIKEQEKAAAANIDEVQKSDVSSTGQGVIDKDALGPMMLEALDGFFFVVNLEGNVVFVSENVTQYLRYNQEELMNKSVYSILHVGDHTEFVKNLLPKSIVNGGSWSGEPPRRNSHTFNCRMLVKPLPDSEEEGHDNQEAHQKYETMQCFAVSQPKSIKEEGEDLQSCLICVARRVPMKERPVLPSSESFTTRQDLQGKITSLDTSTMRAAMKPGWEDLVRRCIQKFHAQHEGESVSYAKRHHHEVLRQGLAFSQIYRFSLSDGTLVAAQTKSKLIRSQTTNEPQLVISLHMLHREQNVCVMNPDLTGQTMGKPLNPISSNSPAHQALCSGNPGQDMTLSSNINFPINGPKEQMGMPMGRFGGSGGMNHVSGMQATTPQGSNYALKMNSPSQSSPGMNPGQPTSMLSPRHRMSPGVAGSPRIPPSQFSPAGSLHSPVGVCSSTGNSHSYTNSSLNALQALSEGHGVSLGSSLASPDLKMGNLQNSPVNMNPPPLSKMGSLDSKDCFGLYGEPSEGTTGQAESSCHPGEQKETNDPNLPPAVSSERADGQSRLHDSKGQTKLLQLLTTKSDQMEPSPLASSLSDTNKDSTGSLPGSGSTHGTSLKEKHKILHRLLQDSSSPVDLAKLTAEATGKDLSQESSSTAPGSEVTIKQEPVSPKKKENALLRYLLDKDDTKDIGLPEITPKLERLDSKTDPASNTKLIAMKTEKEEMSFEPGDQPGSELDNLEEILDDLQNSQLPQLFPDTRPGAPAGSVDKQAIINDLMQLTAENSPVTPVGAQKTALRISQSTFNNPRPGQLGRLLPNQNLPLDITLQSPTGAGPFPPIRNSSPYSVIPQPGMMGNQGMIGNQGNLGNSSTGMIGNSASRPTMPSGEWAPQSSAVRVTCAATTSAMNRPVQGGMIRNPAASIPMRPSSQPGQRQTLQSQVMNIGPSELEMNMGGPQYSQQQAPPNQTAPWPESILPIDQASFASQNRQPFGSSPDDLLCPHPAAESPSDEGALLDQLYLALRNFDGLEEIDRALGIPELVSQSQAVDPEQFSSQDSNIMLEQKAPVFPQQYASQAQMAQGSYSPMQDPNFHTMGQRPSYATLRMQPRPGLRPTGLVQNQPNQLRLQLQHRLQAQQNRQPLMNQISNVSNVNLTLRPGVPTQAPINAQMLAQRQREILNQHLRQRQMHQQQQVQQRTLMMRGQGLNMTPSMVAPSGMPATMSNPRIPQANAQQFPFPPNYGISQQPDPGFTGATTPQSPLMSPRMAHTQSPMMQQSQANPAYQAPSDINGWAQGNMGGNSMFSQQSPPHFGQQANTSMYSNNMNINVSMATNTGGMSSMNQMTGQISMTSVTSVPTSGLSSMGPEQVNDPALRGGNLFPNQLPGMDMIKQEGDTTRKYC

Row | Compound | inhibition [1] | inhibition [2] | inhibition [3] | inhibition [4] | inhibition [5] | inhibition [6] | inhibition [7] | inhibition [8]
1 | O=C(Nc1ccccc1Oc1ccccc1)c1cc([N+](=O)[O-])ccc1Cl | 52.5% (active) | 24.8% | 24.8% | 33.9% (active) | 21.9% | 50.4% (active) |  | 
2 | Cc1ccc(OCC(=O)c2cc(C)n(-c3ccccc3)c2C)c([N+](=O)[O-])n1 | 38.5% | -20.9% | 29.1% | -31.4% | -12.8% | 83.3% (active) |  | 
3 | CCOC(=O)c1cccc(NS(=O)(=O)c2ccc(NC(C)=O)cc2)c1 | 43.5% (active) | 35.8% (active) | 40.5% | 26.5% (active) | -6.82% | 40.8% |  | 
4 | Cc1[nH]ccc2c1[nH]c1cc(=O)ccc12 | 56% (active) | 39.5% (active) | 59.1% (active) | 38.7% (active) | 3.4% | 26% |  | 
5 | Cc1nnc(-c2ccccc2)c(=O)n1/N=C/c1c(O)ccc2ccccc12 | 40.6% | 55% (active) | 57% (active) | 62.6% (active) | -12.9% | 23.1% |  | 
6 | Cc1nc2sc(C(N)=O)c(N)c2c2c1CCCC2 | 79.4% (active) | 47.5% (active) | 69% (active) | 51% (active) | 6.77% | 61.5% (active) |  | 
7 | Cn1nc(C(F)(F)F)c(C#N)c1N1CCN(c2ccc(F)cc2)CC1 | 36.7% | 31.8% (active) | 36.7% | 25.1% | -6.8% | 48.8% (active) |  | 
8 | Oc1ccc(N=Nc2ccc3c(c2)OCCO3)c2cccnc12 | 19.8% | -38.3% | 4.34% | -39.5% | -16.8% | -7.52% |  | 
9 | CC(C)(C)c1ccc(C(=O)NC(=S)Nc2nc3c(s2)CCCC3)cc1 | 20.4% | -9.66% | -33.4% | -47.4% | 0.2% | 34.8% |  | 
10 | CCOc1ccc(/C=C2\SC(=S)N(CCC(=O)O)C2=O)cc1 | 29% | -33.1% | 39.5% | -38.8% | -7.9% | 84.6% (active) |  | 
11 | COc1ccccc1/C=C/C(=O)c1c2c(c(C)[nH]c1=O)CCCC2 | 46.6% (active) | 49.9% (active) | 59% (active) | 44.1% (active) | 34.1% | 39% |  | 
12 | CCOC(=O)NNC(=O)CCn1c2c(c3ccccc31)CCCC2 | 54.1% (active) | 43.4% (active) | 51.3% (active) | 37% (active) | 1.39% | 39.1% |  | 
13 | Cn1cc(C(=O)N/N=C/c2c(O)ccc3ccccc23)ccc1=O | 52.8% (active) | 42.4% (active) | 49.5% (active) | 44% (active) | -10.3% | 26.8% |  | 
14 | OCCN(CCO)CC(O)COc1ccc(C23CC4CC(CC(C4)C2)C3)cc1 (stereo not given) | 23.8% | 18.7% | 15.1% | 8.76% | 61.9% (active) | 81.9% (active) |  | 
15 | C(=N\Nc1ccc2ccccc2n1)/c1ccc2c(c1)OCCO2 | 34.6% | 24.2% | -49.9% | -11.3% | 44.3% (active) | 83.2% (active) |  | 
16 | COc1cccc(Nc2ncnc3ccc(Br)cc23)c1 | 43.5% (active) | 31% (active) | 51% (active) | 30.9% (active) | -7.29% | 34.5% |  | 
17 | Cc1cc(N2CCOCC2)c2c(N)c(Br)cc(C)c2n1 | 71.8% (active) | 59% (active) | 76.3% (active) | 60.3% (active) | -7.31% | 54.8% (active) |  | 
18 | CC1CCc2nc(NC(=O)C3COc4ccccc4O3)sc2C1 (stereo not given) | 9.01% | -11.5% | -134% | -51.9% | -16.9% | 36.4% |  | 
19 | Clc1ccc(-c2csc(=Nc3cccnc3)n2CCCn2ccnc2)cc1Cl | 53.9% (active) | 35.4% (active) | 49.7% (active) | 39% (active) | 15.6% | 63.7% (active) |  | 
20 | COc1cc(SC)ccc1C(=O)Nc1nc(C)cs1 | 15.6% | 15.1% | -68.3% | 14.8% | 50.1% (active) | 75.4% (active) | 46.4% (active) | 69.1% (active)
21 | NNC(=O)c1cc2ccccc2cc1O | 67.7% (active) | 12.8% | 37.5% | 19.3% | 16.4% | 77.8% (active) |  | 

Row | Compound | inhibition [1] | inhibition [2] | inhibition [3] | inhibition [4] | inhibition [5] | inhibition [6] | inhibition [7] | inhibition [8]
22 | CCOc1cc(CNc2ccc3c(c2)OCCO3)cc(Br)c1OCC | 25.4% | 20.9% | -11.6% | 20.8% | -27.7% | -1.58% |  | 
23 | Nc1ccccc1Nc1cccc(C(F)(F)F)c1 | 25.9% | 18.6% | -6.37% | 13.5% | 6.37% | 43.7% |  | 
24 | C=CCSc1nsc(NC(=O)Nc2cccc(C(C)=O)c2)n1 | 44% (active) | 31.2% (active) | 46.4% | 27.2% (active) | -25.7% | 17.3% | -25.6% | 2.43%
25 | Cc1nc2cc(N3CCN(C)CC3)c(NC(=O)Cc3ccccc3)cc2c(=O)n1Cc1ccccc1 | 17.6% | 10.3% | -11.5% | -3.19% | 4.08% | 34.5% |  | 
26 | CC(=O)c1ccc(-n2c(C)c(C(C)=O)c3cc(O)ccc32)cc1 | 63% (active) | 45.6% (active) | 45.9% | 46.7% (active) | 2.74% | 54.7% (active) |  | 
27 | COc1ccc(-n2c(C)c([N+](=O)[O-])c3ccc(O)c(CN(C)C)c32)cc1 | 84.5% (active) | 61.8% (active) | 73.1% (active) | 61.4% (active) | 24.3% | 52% (active) |  | 
28 | NC(=O)c1sc2nc3c(c(-c4ccccc4)c2c1N)CCC3 | 77.1% (active) | 54.8% (active) | 72.8% (active) | 49.3% (active) | 12.9% | 51% (active) | 18.6% (active) | 31.9%
29 | c1csc(C2=Nn3c(nnc3-c3ccncc3)SC2)c1 | 72.9% (active) | 58.1% (active) | 67.9% (active) | 50.8% (active) | 29.6% | 62.6% (active) |  | 
30 | CC1(C)Cc2c(ccc3ccccc23)C(=O)N1 | 55.7% (active) | 37.2% (active) | 55% (active) | 23.7% | -22.7% | 32.1% |  | 
31 | CNc1ccc2ncc(-c3cccc(C(=O)N(C)C)c3)n2n1 | 72.2% (active) | 62.2% (active) | 72.4% (active) | 60.8% (active) | -12.3% | 42.7% |  | 
32 | CCc1c(C#N)sc(C(N)=O)c1CC | 27.8% | 20.5% | 20.6% | 13.2% | 8.1% | 25.6% |  | 
33 | O=C(CN1C(=O)c2ccccc2S1(=O)=O)N1CCc2ccccc21 | 60.5% (active) | 60.9% (active) | 40.8% | 65.1% (active) | 65.5% (active) | 85.9% (active) | 65.9% (active) | 74.9% (active)
34 | O=C(c1cncc(Br)c1)N1CCc2ccccc2C1 | 46.3% (active) | 33.3% (active) | 46.3% | 29.3% (active) | 1.4% | 15.9% |  | 
35 | Cc1cc(Sc2nnc(/N=C/N(C)C)s2)c2ccccc2n1 | 9.12% | 40.5% (active) | 2.4% | 33.8% (active) | -8.53% | 24.6% |  | 
36 | Nc1ccc2c(c1)OC1(CCCC1)O2 | 10.9% | 4.56% | -18.7% | 15.4% | -13% | 45.4% |  | 
37 | CC(C)c1ccc(/C=C2\SC(=S)N(CCC(=O)N3CCCCC3CCO)C2=O)cc1 (stereo not given) | 23.5% | -27.8% | 10.1% | -48.1% | -75% | 76.4% (active) |  | 
38 | Brc1ccc2ncnc(NCc3cccnc3)c2c1 | 70.6% (active) | 44% (active) | 55.9% (active) | 42.8% (active) | -3.67% | 39.8% |  | 
39 | COCCn1c(C)cc(C(=O)CSc2nnnn2C2CCCC2)c1C | -7.91% | -5.21% | -99.2% | -66.8% | -19.6% | 51.9% (active) |  | 
40 | Cc1csc(SCC(=O)Nc2cccc3nsnc23)n1 | 66.3% (active) | 35.1% (active) | 57.9% (active) | 37.7% (active) | -58.8% | 19.4% |  | 
41 | C=CCn1c(C)cc(C(=O)COc2ccc(C)nc2[N+](=O)[O-])c1C | 33.7% | -8.11% | 9.64% | -12.6% | -4.94% | 65.9% (active) |  | 
42 | Cc1cc(C(=O)CN2C(=O)c3ccccc3S2(=O)=O)c(C)n1C(C)C | 31.4% | 24.3% | -24.8% | 12.9% | 29.6% | 59.6% (active) |  | 
